Results filed as inconclusive are left out. Unmarked numbers belong to inactive results. Activity calls are given as the source filed them. Calls come from the whole dose curve; as a rule, active = well fitted cell-killing curve with a large enough effect in the repeat runs; inconclusive = weak or mixed curves; inactive = flat fitted curve, though single readings scatter.
% is set by controls: 0 for no effect and ±100 for the full control effect.

The test can be described thus: qHTS RealTime-Glo MT Cell Viability Assay in HepG2 cells - 32 hour (AID 1224877). Note: nearly all actives have a fitted effect of over 55% in size. As to conditions: RealTime-Glo luminescence; series mostly up to 76.8 µM; activity change, negative = cytotoxic: at the top concentration. The source says: U.S. Tox21 Program National Center for Advancing Translational Sciences [NCATS] NIH Chemical Genomics Center [NCGC] U.S. Environmental Protection Agency [EPA] National Institutes of Environmental Health Sciences [NIEHS] National Toxicology Program [NTP] U.S. Food and Drug Administration [FDA] Tox21 Assay Overview: Measure of cell viability is critical in the cell-base assay. Analysis of cell viability is necessary for the characterization of cell responses to cytotoxic drugs and environmental stress. A RealTime-Glo MT Cell Viability Assay to monitor cell viability in real time of continues cell culture during 40 hours of compound treatment was used to screen Tox21 10K library compounds in HepG2 cells. The RealTime-Glo MT Cell Viability Assay is a nonlytic, homogeneous, bioluminescent method to measure cell viability in real time using a simple, plate-based method. The assay involves adding NanoLuc luciferase and a cell-permeant prosubstrate to cells in culture. Viable cells reduce the proprietary prosubstrate to generate a substrate for NanoLuc luciferase. This substrate diffuses from cells into the surrounding culture medium, where it is rapidly used by the NanoLuc Enzyme to produce a luminescent signal. The signal correlates with the number of viable cells, making the assay well suited for cytotoxicity studies.
Tox21 Assay Protocol Summary: The mixture of HepG2 cell suspension and reagents were dispensed at 600cells/6 ul/well in 1536-well tissue culture treated black solid bottom plates using a Multidrop dispenser. After the assay plates were incubated at a 37 C/5% CO2 incubator for 5 hours, 23 nL of compounds dissolved in DMSO, positive and negative controls was transferred to the assay plate by a pintool work station. The plates were incubated at 37 C for 40 hours. The luminescence intensity were measured at 0h, 8h, 16h, 24h, 32h and 40h time points using ViewLux plate reader during compound treatment.
A general note: Quantitative high-throughput screening tests each substance at several concentrations.
With `C#CC(C)(C)O`, the “activity change, negative = cytotoxic” value was -1.53%.

Take `[P]#[In]`: the “activity change, negative = cytotoxic” value was 2.01%.

Regarding `CS(=O)(=O)Cl`, the “activity change, negative = cytotoxic” value is 2.44%. Take `CCOC(=O)C(SP(=S)(OC)OC)c1ccccc1` (stereo not given): the “activity change, negative = cytotoxic” value was -6.58%. Still for that read-out and setting: for `CCCOC(=O)Cc1ccc(OCC(=O)N(CC)CC)c(OC)c1` the value was -0.357% [at 35.3 µM].

`CN1C(=O)COc2c(C(=O)NC3CN4CCC3CC4)cc(Cl)cc21` (stereo not given): the “activity change, negative = cytotoxic” value is 2.94% [at 35.3 µM]. The same measure, in the same setting: for `N#CN` the value was -0.048% [at 200 µM]; for `Nc1c(Cl)c(F)nc(OCC(=O)O)c1Cl`, -0.15%. The same measure, in the same setting: for `C=CC=O` the value was -0.445%; for `BrCCc1ccccc1`, 0.0021%; for `CC(Cc1ccccc1)NCCCCl` (stereo not given), 2.43% [at 35.3 µM]. Still for that read-out and setting: for `CCN[C@@H](C)Cc1ccccc1` the value was -2.38%; for `NC(=O)CS(=O)C(c1ccccc1)c1ccccc1` (stereo not given), -0.02% [at 35.3 µM].

With `[O-][Br+2]([O-])O`, the “activity change, negative = cytotoxic” value is 6.77% [at 35.3 µM].

Regarding `O=CCCl`, the “activity change, negative = cytotoxic” value is 2.3%. In the case of `CN(C)CCN(C)C`, the “activity change, negative = cytotoxic” value is 0.805%. Regarding `N=C(N)[Se]`, the “activity change, negative = cytotoxic” value was 1.79%. On the same count and under the same terms, for `COc1cc(CCN)cc(OC)c1OC` the value was -0.222%. Same read-out and setting: for `O=C(Cl)C(Cl)(Cl)Cl` the value was 0.0148%. As to `CON(C)C(=O)Nc1ccc(Br)c(Cl)c1`, the “activity change, negative = cytotoxic” value was 0.205%. As to `CCNc1nc(Cl)nc(NC(C)(C)C)n1`, the “activity change, negative = cytotoxic” value was 2.81%. As to `CCCCCCCCBr`, the “activity change, negative = cytotoxic” value is -0.583%. Same read-out and setting: for `CCN(CC)CCOC(=O)C(O)(c1ccccc1)c1ccccc1` the value was 4.87% [at 35.3 µM]; for `CC(=NC#N)N(C)Cc1ccc(Cl)nc1`, -0.725%; for `O=C1CCCCC1Cl` (stereo not given), -3.76%. Take `CCCCS(=O)(=O)Cl`: the “activity change, negative = cytotoxic” value is -0.407%. Consider `BrCc1ccc(Br)cc1`, for which the “activity change, negative = cytotoxic” value is 2.42%. For `O=C(O)C(Cl)Br` (stereo not given), the “activity change, negative = cytotoxic” value is 4.01%. Still for that read-out and setting: for `ClCOCCl` the value was -3.63%; for `NCCOS(=O)(=O)O`, 2.61%; for `COP(=O)(O)OC`, 0.972%. Same read-out and setting: for `Cc1ccc(Cl)c(O)c1` the value was 2.85% [at 35.3 µM].

`CCCC(C)(COC(N)=O)COC(N)=O`: the “activity change, negative = cytotoxic” value is -0.703%. Same read-out and setting: for `ClC(Cl)(Cl)Cl` the value was 1.16%; for `O=C(O)c1c(Cl)ccc2cc(Cl)cnc12`, 3.4%. Still for that read-out and setting: for `CCN(CCO)CCn1c(Cc2ccccc2)nc2c1c(=O)n(C)c(=O)n2C` the value was 3.58% [at 35.3 µM].

For the compound `Cc1ccc2cc(C)ccc2c1`, the “activity change, negative = cytotoxic” value was 0.392%.

`C[C@H]1CCCC(=O)CCC/C=C/c2cc(O)cc(O)c2C(=O)O1`: the Potency result is “inactive”. For the compound `CN(C)C1CCCCC1`, the “activity change, negative = cytotoxic” value is 1.34%. Consider `O=C(Cl)/C=C/C(=O)Cl`, for which the “activity change, negative = cytotoxic” value is -0.0091%.

Source of the values: PubChem BioAssay (Tox21).
